# Laboratory results: PubChem BioAssay (NCI)
# Where “and” joins values, the source holds several entries; their conditions need not be identical. Equal values may be shown once. The panel holds about 83,000 compounds, 20% with a hit somewhere; the sample as a whole holds those more often.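 The test compound was applied at a single concentration to cells in 96-well plates for 48 hours, and percent growth was recorded.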 Values without a mark were called inactive. Calls of active or inactive are those of the source. How the source made its calls: active means growth percent below 10; inactive means the rest.
# Test system: HL-60(TB) leukemia
# Test: NCI-60 one-dose screen, 48 h (100 = growth as untreated, 0 = no growth, -100 = all killed)
# Conditions: 10 µM unless noted
row,SMILES,growth
1,Nc1nc(N)nc(NCc2ccccc2)n1,98.6%
2,Cc1ccc(C2C=C(c3ccc(Cl)cc3)N=C3SC=CN32)c(Br)c1 (centres undefined),104%
3,CCOC(=O)C1=CC(=O)CC(C)(C)O1,53.2% and 69.6%
4,O=[N+]([O-])c1ccc(/C=N\NC(=S)Nc2ccc(F)cc2)cc1,114% and 82.5%
5,Cc1nnc(-n2c(O)cc(=O)n(-c3ccccc3)c2=S)nc1/C=C/c1ccc(N(C)C)cc1,7.92% (active)
6,CC[C@H](C)C(=O)O[C@H]1CCC=C2C=C[C@H](C)C(CCC3C[C@@H](O)CC(=O)O3)[C@H]21 (some centres undefined),97.8%
7,COc1ccc(/C=C2/C(=O)NC(SCC(=O)N3CCN(c4cc5c(cc4F)c(=O)c(C(=O)O)cn5C4CC4)CC3)=NC2N)cc1OC (centres undefined),104%
8,O=C(c1nn(-c2ccccc2)c2c1CC(NCc1ccc(F)cc1)CC2)N1CCCCC1 (centres undefined),86.6%
9,O=C(c1cc(-c2ccc(Cl)cc2)nc2ccccc12)N1N=C(c2ccccc2)CC1c1cc(-c2ccccc2)nn1-c1ccccc1 (centres undefined),91.6%
10,O=C(O)[C@@H]1c2ccccc2-c2ccccc2[C@H]1C(=O)O,91.3%
11,Cc1ccccc1CNc1ccc(N2CCOCC2)cc1,102%
12,COc1cc(NC(C)CCCN)c2nccc(C)c2c1OC (centres undefined),-3.41% (active)
13,COc1ccc(Nc2nnc(SCc3ccccc3F)s2)cc1,86%
14,Cc1cc(N2CCC(N3CCCC3)CC2)nc(/N=C(\N)Nc2ccc(Cl)c(Cl)c2)n1,90.4%
15,COc1ncc(-c2ccc3ncnc(Nc4cccc(Cl)c4)c3c2)cc1NS(C)(=O)=O,19.1%
16,Nc1ncncc1-c1ccc(F)cc1,103%
17,CC(C)(C)C1=CC(=O)C(C(C)(C)C)=CC1=O,92.5% and 106%
18,O=C(Nc1ccc(S(=O)(=O)NC2CCCCCC2)cc1)C(c1ccccc1)S(=O)(=O)c1ccc(F)cc1 (centres undefined),-12.4% (active)
19,CNCc1cccc2c1OCCOCCOCCN(CCN1CCOCC1)S(=O)(=O)c1ccc(cc1)-c1cnc(N)c(n1)C(=O)N2,-23.5% (active)
20,COc1ccc(-c2ccc3c(c2)sc2nc(-c4ccc(F)cc4)cn23)cc1,92%

row,SMILES,growth
1,COc1ccc(-c2nnc(SC/C(=N\O)c3ccccc3)o2)cc1,86.8%
2,Cc1c2c(cn1Cc1ccccc1)CCc1cn[nH]c1-2,90.6%
3,Cc1ccc(-c2cn(C/C=C3\C=CN(S(=O)(=O)c4ccccc4)CC3)nn2)cc1,105%
4,COc1ccc(/C=C(/C(=O)N2CCN(c3ccccc3)CC2)c2cc(OC)c(OC)c(OC)c2)cc1N,-37.5% (active)
5,CCc1ccccc1-n1c(-c2ccc(Cl)cc2)cc(-c2ccc(Cl)cc2)c(C#N)c1=O,82.7%
6,COc1cc(OCc2cccc(-c3ccc(C(O)c4nccs4)cc3)c2C)cc(OC)c1CNCCNC(C)=O (centres undefined),101%
7,CCCCNC(=O)Oc1ccc2c(=O)c3sc4c(=O)c5ccccc5c(=O)c4c3c(=O)c2c1,-43.3% (active)
8,COc1ccc(\C=N/N=C(N)/C(N)=N\N=C/c2ccc(OC)cc2)cc1,91.5%
9,O=C(N/N=C\c1cc(Cl)ccc1O)c1ccncc1,0% (active)
10,O=S(=O)(NCCCNc1cc(-c2cn(-c3ccccc3)nc2-c2cccc(O)c2)ccn1)c1ccccc1,42.8%
11,O=C1Nc2ccc(F)cc2/C1=C\c1c(-c2ccccc2)nc2ccccn12,56.4%
12,O=C(Nc1ccc(-c2nc(-c3cccc(OCCN4CCOCC4)c3)c(-c3ccnc(Br)c3)[nH]2)cc1)c1ccccc1,-41.2% (active)
13,CCN1C(=O)/C(=c2\sc3n(c2=O)C2C(NN=3)N(CC)C(=S)N2CC)c2ccccc21 (centres undefined),87.4%
14,CCOC(=O)c1nn(C2CCCCO2)c2ccc(NC(=O)CN3CCOCC3)cc12 (centres undefined),97%
15,CCNS(=O)(=O)c1ncnc2nc[nH]c12,112%
16,OCCSc1ccc(Cl)cc1,131% and 90.3%
17,COc1ccccc1OC(=O)Oc1ccccc1OC,101% and 98.4%
18,CCOC(=O)C1=C(N)Oc2c(sc3c(CC)cccc23)C1c1ccc(F)cc1 (centres undefined),23.7%
19,ClCC(Cl)[C@@H]1CC2C=CC1C2 (some centres undefined),104%
